# Reference: the supplement of paper PMC6555819
# Tests used:
# Experiment in all cases: PBM binding z-score (relative to random genomic background probes); higher = stronger binding; sequences stand for … in GC…GCGATTGACAGCGTAGAATGAAGG
# [1] = test system: FXR:RXRa (NR concentration 270 nM, RXRa partner concentration 90 nM)
# In short: (§1)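 Probes were double-stranded and carried 34-nt variable regions with direct-repeat seeds, single-nucleotide variants, half-site ablations and random human genomic background sequences, printed on custom Agilent 4×180K protein-binding microarrays. Arrays were incubated 1 h with ligand-free nuclear receptor dimers in PBS pH 7.4, 2% milk, 0.02% Triton X-100, 1 mM DTT, 0.2 mg/mL BSA and 0.4 mg/ml salmon testes DNA. Antibodies against each partner (one per run) detected binding, and scanned fluorescence was regression-normalized. Binding z-scores use the random background probes as reference.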
# [2] = test system: LXRa:RXRa (NR concentration 270 nM, RXRa partner concentration 90 nM)
# In short: as §1
# [3] = test system: LXRa homodimer (NR concentration 270 nM)
# In short: as §1
# [4] = test system: LXRb:RXRa (NR concentration 270 nM, RXRa partner concentration 90 nM)
# In short: as §1
# [5] = test system: LXRb homodimer (NR concentration 270 nM)
# In short: as §1
# [6] = test system: PPARa:RXRa (NR concentration 270 nM, RXRa partner concentration 90 nM)
# In short: as §1
# [7] = test system: PPARg:RXRa (NR concentration 180 nM, RXRa partner concentration 90 nM)
# In short: as §1
# [8] = test system: PPARg:RXRa 270nM:90nM, anti-RXR (NR concentration 270 nM, RXRa partner concentration 90 nM)
# In short: as §1
# [9] = test system: PPARg:RXRa 30nM:10nM, anti-RXR (NR concentration 30 nM, RXRa partner concentration 10 nM)
# In short: as §1
# [10] = test system: PPARg:RXRa 90nM:30nM, anti-RXR (NR concentration 90 nM, RXRa partner concentration 30 nM)
# In short: as §1
# [11] = test system: PPARg:RXRa DBDmut IVT, anti-RXR (DBD mutation: RXRa K156A/R161A, NR concentration 270 nM, RXRa partner concentration 90 nM)
# In short: as §1
# [12] = test system: PPARg:RXRa IVT, anti-PPARg (NR concentration 270 nM, RXRa partner concentration 90 nM)
# In short: as §1
# [13] = test system: PPARg DBDmut:RXRa IVT, anti-PPARg (DBD mutation: PPARg1 K132A/R137A, NR concentration 270 nM, RXRa partner concentration 90 nM)
# In short: as §1
# [14] = test system: PPARg DBDmut IVT, anti-PPARg (DBD mutation: PPARg1 K132A/R137A, NR concentration 270 nM)
# In short: as §1
# [15] = test system: PPARg homodimer (NR concentration 180 nM)
# In short: as §1
# [16] = test system: PXR:RXRa (NR concentration 270 nM, RXRa partner concentration 90 nM)
# In short: as §1
# [17] = test system: PXR homodimer (NR concentration 270 nM)
# In short: as §1
# [18] = test system: RARa:RXR (NR concentration 270 nM, RXRa partner concentration 90 nM)
# In short: as §1
# [19] = test system: RARa homodimer (NR concentration 270 nM)
# In short: as §1
# [20] = test system: RARb:RXRa (NR concentration 270 nM, RXRa partner concentration 90 nM)
# In short: as §1
Sequence,PBM binding z-score [1],PBM binding z-score [2],PBM binding z-score [3],PBM binding z-score [4],PBM binding z-score [5],PBM binding z-score [6],PBM binding z-score [7],PBM binding z-score [8],PBM binding z-score [9],PBM binding z-score [10],PBM binding z-score [11],PBM binding z-score [12],PBM binding z-score [13],PBM binding z-score [14],PBM binding z-score [15],PBM binding z-score [16],PBM binding z-score [17],PBM binding z-score [18],PBM binding z-score [19],PBM binding z-score [20]
CGAACTAGGTCAGTGACAGGACAGTGAATAGTAA,1.32,0.944,-0.268,0.82,-0.44,3.47,5.73,4.86,1.66,4.11,7.42,7.6,2.57,0.828,0.785,0.605,0.0765,1.03,0.459,3.11
TCGAGTAGATTAGTCGGGGCATTCAGCCAACATA,-0.148,-0.282,-0.477,0.225,-1.13,-0.142,-0.45,0.0888,0.947,0.374,0.609,-0.356,-0.764,-0.113,-0.53,-0.262,-0.468,-0.389,-0.665,-0.416
GCTAGTTGGTCAGTAAAAGGTCACGCACCGGTCG,4.11,4.91,4.69,4.3,0.681,4.73,3.18,5.04,2.52,4.78,1.6,2.94,1.14,0.145,5.9,5.48,1.28,6.73,4.45,4.47
TAGCCTAGGTCATACGGGCCAGTATAGTGTCGGC,4.14,3.21,0.859,1.8,-0.00996,3.5,2.18,2.57,0.318,1.54,1.67,2.89,-0.195,-0.639,0.811,1.66,-0.13,2.4,0.0154,3.56
TCGAGTAGGTTTCCAATGGGGCATTCAGCTTTCT,0.0114,-0.0745,-0.502,0.0167,-0.0602,-0.255,-0.735,0.178,0.836,0.304,1.53,0.378,-1.11,-0.734,-1.12,-0.503,-1.03,-0.636,-1.26,-0.326
CCTTACGGGTCACTCCAGATTATAGCATCGGAGT,4.83,4.8,-0.0778,2.91,0.399,4.41,3.39,3.43,0.931,2.35,2.52,3.47,0.108,0.192,1.74,2.59,0.423,2.96,0.564,3.75
CCGACTGGGGCATAAGTTTACCATAAGCCAGCCC,-0.352,-0.207,-0.448,-0.337,-0.91,0.222,1.66,2.44,0.241,1.74,3.09,2.55,-0.897,-1.31,0.107,-0.336,-0.547,-0.262,-0.566,0.68
TGTCAAAGTTCAAAGGTAACGTGAGTATCCACAC,6.92,6.79,4.59,4.91,1.54,5.99,8.97,7.93,6.04,7.73,0.486,4.72,1.71,2.12,3.33,5.78,3.67,6.92,0.948,5.15
ATATGTAGGTTACATCCGGGTCATTCATGCTATG,2.21,4.15,1.59,3.05,0.928,4.55,6.16,5.07,2.55,4.45,7.49,7.53,5.06,3.54,3.61,3.79,1.66,3.83,1.2,2.23
CCTAGTTGGTCTAGGTCACACACGCTATAGGTAC,1.54,1.66,1.3,1.68,0.465,2.18,1.42,1.53,0.318,0.958,2.17,3.05,0.258,0.48,2.14,1.4,0.764,2.1,1.82,2.63
ATCTCTAGGTGACAAGTTCAGTGAAAGAGAGGAC,0.297,0.503,0.114,0.645,0.171,2.58,3.19,3.1,1.46,2.43,4.9,4.99,1.89,2.47,0.963,1.33,1.38,0.974,0.324,2.12
CCAGACAGGTGCGAAGGTAACTCAGCCTCGATTA,-0.321,-0.36,-0.34,-0.424,-0.755,-0.406,0.0695,-0.0964,-0.987,-0.523,-0.128,-0.749,-1.66,-1.77,-0.207,-0.494,-0.385,-0.323,0.0972,-0.199
TCATATAGGTAAAAGGTGACAGTCGGTGTGGTAA,1.88,1.46,-0.178,1.61,0.00468,5.19,9.43,8.82,8.45,9.66,5.71,5.54,2.29,1.71,1.76,1.36,1.05,2.14,1.41,1.7
CGCCCAAGGTCAATGCTAGGTCAGTGAAAGCATT,6.51,5.61,2.46,4.24,0.667,4.93,4.07,4.33,1.03,3.08,2.79,3.47,-0.141,-0.36,5.9,4.68,1.04,6.04,0.81,5.09
ATACCAAGGTGATCGTGAGGTCGTTCATACTAAC,2.05,1.58,1.23,1.4,0.148,1.53,0.472,0.354,-0.0192,-0.0407,0.587,1.54,0.827,0.877,1.15,3.23,2.03,2.01,0.612,1.5
CCTACTGGGCCATTCAGAGGTCATTAATCATATG,2.24,3.76,5.48,3.81,0.468,3.74,1.99,2.79,0.44,2.02,4.22,4.37,0.0729,0.0343,2.11,4.17,2.46,3.83,0.0599,2.88
CCCCGGAGGACAACAGGAGGTCAGAGCTGCCAGA,1.51,2.55,2.5,1.75,-0.479,2.24,0.602,0.469,-0.809,-0.262,-0.654,0.373,-1.55,-1.4,2.15,2.19,0.777,2.7,0.677,2.86
ACTCGGAGCACAAAGGTCAGAGCTACGCCAGTGA,3.44,3.72,1.25,3.11,0.00562,4.38,5.58,6.38,4.55,6.24,0.735,2.74,-0.286,-0.435,2.92,3.62,0.191,4.5,0.544,4.29
ACTAGCAGGCCCAGTTTGGGTCACTCAAACAAAG,-0.0555,-0.448,-0.417,0.4,-0.861,0.93,-0.337,0.0503,-0.523,-0.144,-0.917,0.48,-1.4,-0.708,-0.457,0.133,-0.753,0.833,-0.613,0.828
CGTCCAAGGTCACTGCTAGGTCAGTGAAAGCATT,6.69,5.11,1.49,4.28,0.283,5.14,4.7,5.1,1.92,3.94,3.59,4.59,-0.128,0.266,3.91,4.72,1.09,5.65,0.316,5.42
TCTTGAAGATCAGCAGGTTAAGAAAGCTGGCCAA,0.211,0.582,-0.541,0.285,-0.955,0.856,-0.581,1.44,2.86,2.07,1.75,-0.514,-1.09,-0.481,-0.436,0.0848,-0.299,0.104,-0.00981,0.0583
CTTACTGGGCCATTCAGAGGTCATTGATCATATG,3.23,4.72,6.7,4.11,0.985,4.48,4.03,4.43,2.21,3.71,6.81,6.21,0.768,1.22,2.09,4.88,2.99,4.16,0.436,3.23
ATCTGTAGGTTACATCCGGGTCATTCAGGCTATG,1.94,4.67,1.97,2.81,1.35,3.22,1.98,2.56,0.963,1.83,3.84,4.04,1.35,1.89,1.96,3.52,1.9,3.18,0.982,2.34
TAACCTAGGTCATGCGGGCCAGTATAGTGTCGGC,4.19,4.46,1.83,2.55,-0.0591,4.09,4.16,3.58,1.11,2.56,3.49,4.46,0.354,0.297,1.08,1.84,-0.126,2.5,0.00748,3.89
GTAACGAGGGCATTCGAGTTGATAGCATGGCGAT,1.83,1.91,-0.134,0.286,-0.321,1.72,1.12,0.912,0.115,0.712,3.16,2.66,0.308,-0.0825,-0.229,3.76,2.23,0.683,-0.277,1.89
ATCGAAACGTCGAAGGTGAGTATACCCACCCGAA,-0.17,-0.352,-0.345,-0.738,-0.334,-0.193,0.676,-0.0479,0.0501,-0.0142,-0.927,-0.0186,0.59,0.626,-0.242,-0.502,-0.249,-0.42,0.0263,0.237
CTCGAAAGGTCGGTTAAGGTGAGTATACGGATAA,3.06,2.1,0.202,1.84,0.111,3.04,0.591,1.48,0.313,0.943,0.549,1.14,0.246,0.287,1.69,2.61,0.341,1.97,0.996,3.22
TCTATTAGTTGATTAGGGGAACCGAAACAGCGGA,0.954,0.771,0.585,0.845,1.38,0.915,0.0434,2.05,4.11,2.94,2.55,0.819,0.627,1.48,1.45,0.576,0.595,0.544,2.06,0.416
TCATATAGGTAATACAGGTGTAAGTCGGCATCTA,1.11,1.19,0.352,0.876,0.401,1.28,1.06,2.23,3.93,3,3.63,2.43,1.94,1.17,1,0.767,0.343,0.844,1.25,0.255
